# PubChem BioAssay (NCI)
# About 83,000 compounds went through this panel and 20% of them were active in at least one assay; those are over-represented in the sample as a whole.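 Testing used 96-well plates and a 48-hour single-concentration exposure. Example: -40 means 40% of the starting cells died.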 Values without a mark were called inactive. Active and inactive are the calls of the source. How the source made its calls: active means growth percent below 10; inactive means the rest.
# Columns and labels:
# Assay in all cases: NCI-60 one-dose screen, 48 h (100 = growth as untreated, 0 = no growth, -100 = all killed)
# Conditions in all cases: 10 µM unless noted
# [1] = tested on: NCI-H23 lung
# [2] = tested on: NCI-H226 lung
# [3] = tested on: NCI-H322M lung
# [4] = tested on: HOP-62 NSCLC
# [5] = tested on: NCI-H460 lung
# [6] = tested on: HOP-92 NSCLC
# [7] = tested on: NCI-H522 lung
# [8] = tested on: A549/ATCC NSCLC
# [9] = tested on: 786-0 renal
# [10] = tested on: COLO 205 colon
Compound,growth [1] [%],growth [2] [%],growth [3] [%],growth [4] [%],growth [5],growth [6],growth [7],growth [8] [%],growth [9],growth [10]
COc1cc(/C=C/c2cc(O)c(C(C)=O)c(O)c2)cc2c1O[C@]1(C)CC[C@@H](O)C(C)(C)[C@H]1C2,73.6,89,76.2,52.7,76.3%,95.5%,79%,81.4,7.29% (active),94.5%
Cc1ccc(C(=O)/C(=C/c2ccc([N+](=O)[O-])cc2)SCc2ccc(Cl)cc2)cc1,61.8,76.3,75.5,100,74.6%,92%,63.1%,67.9,52.1%,82.7%
CCOC(=O)Oc1c(OC)cc(C(=O)c2ccc(OC)c(OC(=O)CCl)c2OC)cc1OC,32.5,64.5,45.2,16.9,10.4%,57%,8.85% (active),22.9,19.2%,94.8%
Cc1ccc(-c2csc(NC(=O)CSc3nc(-c4ccccc4)cc(=O)[nH]3)n2)cc1,92.2,103,93.4,100,101%,82.5%,80.3%,91.7,104%,109%
Cc1cc2nc3c4cccc(O)c4n(CCN(C)C)c3nc2cc1C,32.3,37,38,31.7,9.09% (active),55.1%,31%,20.4,40.4%,59.7%
CCSCC1CC(O)(c2ccccc2)CC(c2ccc(F)cc2)O1 (stereo not given),26.6,24.6,45.4,26.2,-30.9% (active),-9.6% (active),53.9%,20.7,-23.7% (active),-94.8% (active)
COc1ccc(C(=O)Cn2c(C(=O)c3ccccc3)nc3ccccc32)cc1,28.2,38.5,78.7,40.6,8.51% (active),54.7%,-28.1% (active),31.8,43.6%,51%
COC1=CC(=O)c2ccccc2C1=O,48.9,104,94.9,44.9,106%,127%,77.8%,97.4,105%,117%
C=C1C(=O)O[C@H]2[C@H]1CC/C(COC(=O)NCCc1c[nH]c3ccc(OC)cc13)=C\CC[C@@]1(C)O[C@@H]21,73.9,51,87.2,83.4,69.4%,-8.74% (active),-74.2% (active),64.2,-35.4% (active),-47.2% (active)
Cn1ccnc1C(=O)/C=C/c1ccc(CC(=O)NC2CCCCC2)cc1,61.9,92.8,61,56,26%,75%,52.1%,64.1,71.3%,67.9%
O=S(=O)(NCCNc1nccc(-c2c(-c3cccc(F)c3)nc3sccn23)n1)c1ccc(Cl)cc1,74.9,49.3,65.5,82.6,30.1%,76.6%,68.2%,32.1,51.3%,40%
NC1=NN=C(N)C1=Cc1cc2ccccc2n2nnnc12,99,100,105,96.8,105%,87.4%,95%,103,93.9%,99.7%
CCOC(=O)CSc1nc2ccccc2c(=O)n1Cc1ccc(S(N)(=O)=O)cc1,98,100,99.7,95.5,101%,94.6%,91.3%,98,104%,106%
